Source: PubChem (National Center for Advancing Translational Sciences (NCATS))
KB-V1 cytotox: qHTS assay for MDR1-selective chemotherapeutics: Primary screen using the drug-selected MDR subline cells KB-V1 | KB-V1 MDR cells viability, CellTiter-Glo, 72 h | 400,000 compounds, 3.4% hits | Potency, µM (doses to about 46.1 µM), hits mostly cytotoxic | AID 1347076, 2019; further: nearly all actives have a fitted effect of over 60% in size
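Cytotoxicity toward P-gp-expressing KB-V1 cells was determined as loss of CellTiter-Glo luminescence after 72 h at 37 degrees C. Compounds were tested in quantitative HTS format across a concentration range, with curves fitted to normalized data.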
SW480 rerep: A quantitative high throughput screen for small molecules that induce DNA re-replication in SW480 colon adenocarcinoma cells; SW480 DNA re-replication, Hoechst DNA content imaging, 48 h; Potency, µM (series often up to 46.1 µM), hits mostly activators; 340,000 compounds, 1.8% hits; further: nearly all actives have a fitted effect of over 55% in size
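SW480 cells exposed to compounds for 48 hr at 37 C, 5% CO2, then Hoechst-stained 40 min. Nuclear DNA content imaged by fluorescence scanning (405 nm excitation, 500-530 nm emission); re-replication scored as increased high-intensity nuclei.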
MCF10A rereplic: A quantitative high throughput screen for small molecules that induce DNA re-replication in MCF 10a normal breast cells | MCF 10A DNA re-replication, Hoechst nuclear intensity, 48 h | Potency, µM (doses to about 46.1 µM), usual class: activators | 350,000 compounds, 2.9% hits | AID 624296, 2012; further: nearly all actives have a fitted effect of over 50% in size
ASM inhibitor: Inhibitors of Secretory Acid Sphingomyelinase (S-ASM): qHTS; placental ASM, HMU-PC fluorogenic substrate, 60 min; Potency, µM (doses to about 57.5 µM), actives largely listed as inhibitors; 340,000 compounds, 0.006% hits; AID 504937, 2011
Target sequence (P17405 47-631 limits assumed): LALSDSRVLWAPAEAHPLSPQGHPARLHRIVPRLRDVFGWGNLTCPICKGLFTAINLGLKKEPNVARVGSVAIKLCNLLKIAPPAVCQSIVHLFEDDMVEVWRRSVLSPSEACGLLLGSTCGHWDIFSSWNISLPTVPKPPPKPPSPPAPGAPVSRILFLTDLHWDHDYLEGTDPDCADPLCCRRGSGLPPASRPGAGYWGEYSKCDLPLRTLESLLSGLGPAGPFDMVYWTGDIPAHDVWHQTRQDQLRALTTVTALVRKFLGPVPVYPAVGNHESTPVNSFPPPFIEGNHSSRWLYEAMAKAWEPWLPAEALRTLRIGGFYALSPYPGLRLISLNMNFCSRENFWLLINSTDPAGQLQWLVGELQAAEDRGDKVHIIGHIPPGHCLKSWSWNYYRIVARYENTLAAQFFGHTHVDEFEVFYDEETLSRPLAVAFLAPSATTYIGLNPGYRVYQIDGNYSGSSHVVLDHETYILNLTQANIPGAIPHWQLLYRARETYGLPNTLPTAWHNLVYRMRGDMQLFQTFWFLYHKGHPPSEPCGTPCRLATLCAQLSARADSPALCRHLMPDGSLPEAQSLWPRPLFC
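Human placenta-derived ASM enzyme was preincubated with compound for 10 minutes at room temperature, then given fluorogenic substrate HMU-PC0 (9 uM final) for 60 minutes at 37 °C; a pH 10 stop preceded fluorescence reading at Ex 386/Em 447 nm.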
Giardia killer: Small Molecules that selectively kill Giardia lamblia: qHTS | Giardia lamblia trophozoite viability | activity change, % at 7.66 µM, hits read low | 340,000 compounds, 0.15% hits; in the data active means activity change below about -80%; inconclusive means between about -30% and that limit;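 further: parasites exposed to compound for two days anaerobically before the ATP read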
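Trophozoites 100 cells/well + cpd; 48 hrs, 37 deg C, anaerobic. ATPLite 1-Step added, 15-30 min RT, luminescence read (ATP-based viability).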
KB-3-1 tox: qHTS assay for MDR1-selective chemotherapeutics: Primary screen using the parental adenocarcinoma cell KB-3-1; KB-3-1 viability, CellTiter-Glo ATP luminescence, 72 h; Potency, µM (series often up to 46.1 µM), most hits filed as cytotoxic; 400,000 compounds, 1.4% hits; AID 1347075, 2019; further: nearly all actives have a fitted effect of over 60% in size
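Cytotoxicity in the drug-sensitive parental line KB-3-1 was scored as loss of CellTiter-Glo luminescence following 72 h incubation with compound. Values come from curve fitting of normalized concentration-response data.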
A number is an active result; - = inactive; ? = inconclusive; . = no result shown; [ ] = another dose, or the depositor's remark. Hits are enriched below; roughly 6.9% of the tested compounds scored in any of these assays. Unless noted, the call rests on the fitted dose curve; in most records, active means well fitted curve in the direction sought with a large enough effect; inconclusive means small, poorly fitted or top-dose-only effect, or another doubt; inactive means no such curve, though single readings can be large; an effect the other way counts as inactive or inconclusive.

SMILES	KB-V1 cytotox	SW480 rerep	MCF10A rereplic	ASM inhibitor	Giardia killer	KB-3-1 tox
CC(=O)N(Cc1ccc(Br)cc1)c1ccccc1C(=O)O	-	2.59µM	-	-	-	-
O=C1OCCC1Sc1nnc2c(n1)[nH]c1ccccc12 (centres undefined)	.	.	.	.	-	.
O=C(NCCO)c1cc2c(s1)CCC2	-	?	0.25µM	-	-	-
CC(=O)Oc1ccc(N2C(=O)C3C4C=CC(CO)(O4)C3C2=O)cc1 (centres undefined)	-	?	?	-	-	-
Cc1nn(CC(=O)NC2CC2)c(C)c1S(=O)(=O)N(C)C	-	.	.	.	.	-
Cc1ccc(C)c(CN2C(=O)c3ccccc3S(=O)c3ccc(C(=O)N4CCN(c5ccccn5)CC4)cc32)c1 (centres undefined)	?	-	?	-	-	10µM
COCCn1nnnc1C(c1ccccn1)N1CCN(c2cc(Cl)ccc2C)CC1 (centres undefined)	-	-	-	-	-	-
Cc1cccc(C)c1-n1nnnc1-c1nc2cc(Br)ccc2[nH]c1=O	-	.	.	.	.	-
Cc1cccc(NC(=O)CN2C(=O)COc3ccc(S(=O)(=O)Nc4ccccc4)cc32)c1C	-	.	.	.	.	-
Cc1ccc(SCc2ccc(C(=O)Nc3ccccc3C(=O)NC(C)C)cc2)cc1	-	-	-	-	-	-
CCOC(=O)c1nnc(-c2ccc(C)cc2)nc1Sc1cccc(Cl)c1	-	-	-	-	-	-
S=C(NCCC1=CCCCC1)Nc1ccc(Cl)cc1	7.3µM	-	-	-	-	-
CCOc1ccc(CN(C)CC(=O)Nc2ccccc2C(=O)NC2CC2)cc1	-	-	-	.	-	-
N#Cc1c(C(F)(F)F)cc(-c2ccccc2Cl)[nH]c1=O	?	-	14.6µM	-	-	?
CCCNC(=O)N1[C@H](c2ccc(C)s2)[C@@H](C)C(=O)[C@@H](C)[C@@H]1c1ccc(C)s1	-	.	.	.	.	-
O=C1C[C@H]2C=CCc3cccc(c32)CN1Cc1ccc(Br)cc1	?	.	.	.	.	-
COc1cccc(-c2nn(C)c3sc(C(=O)NCCCN(C)Cc4ccccc4)cc23)c1	-	16.4µM	?	-	-	?
COc1c2ccoc2cc2oc(=O)ccc12	26µM	-	-	-	-	-
CCOc1ccc(S(=O)(=O)N(C)CCO)cc1-c1nc2c(C(C)(C)C)nn(C)c2c(=O)[nH]1	10µM	-	-	-	-	?
CC1CCCCC1NC(=O)Cn1cnc2sccc2c1=O (centres undefined)	-	-	-	-	-	-
CC(C)NS(=O)(=O)c1ccc(OCC(=O)NCC2CCCO2)c(Cl)c1 (centres undefined)	?	-	-	-	-	-
CN(C)S(=O)(=O)c1cccc(NC(=O)NCCCl)c1	-	-	-	-	-	-
CCOc1ccc2c(c1)sc(N)[n+]2Cc1cc(C)cc2cccnc12	1.3µM	4.6µM	8.2µM	-	-	2.6µM
O=C(/C=C/c1ccccc1)CC(=O)c1ccccc1O	?	?	13µM	-	-	-
Cc1ccc(C)c2sc(N3CCN(C(=O)C(C)(C)C)CC3)nc12	-	.	.	.	.	-
SMILES	KB-V1 cytotox	SW480 rerep	MCF10A rereplic	ASM inhibitor	Giardia killer	KB-3-1 tox
N#Cc1c(N)nc(SCc2ccccn2)c(C#N)c1-c1cccs1	2.91µM	-	-	-	-	?
COCCN1CC(C(=O)NCc2ncccc2C)CCC1=O (centres undefined)	?	-	-	-	-	-
CCCCCCn1cc(C(=O)O)c(=O)c2cc(F)c(N3CCN(C(=O)OCC)CC3)cc21	2.06µM	-	-	-	-	-
Cc1ccc(C#N)c(SCC(=O)Nc2nccs2)n1	-	16µM	?	-	-	-
CCC(C(=O)N1CCN(S(C)(=O)=O)CC1)c1ccccc1 (centres undefined)	-	-	-	-	-	-
Nc1nonc1-n1nnc(C(=O)N/N=C/c2ccc(Br)cc2)c1CSC1=NCCS1	-	?	?	-	-	?
COc1ccc(Nc2ccnc(Nc3ccc(OC)cc3)n2)cc1	16µM	?	23µM	-	-	?
CCCCCCN(CCCCCC)c1ccc(/C=C/c2ccnc3ccccc23)cc1	-	.	.	.	.	?
S=C(NCc1ccco1)N1CCN(c2ccccc2Cl)CC1	?	-[1.84 µM]	-	-	-	-
Cc1ccc(/C(N)=N/OC(=O)C23CC4CC(CC(C4)C2)C3)cc1	?	-	18.4µM	-	-	?
O=C(Nc1nccs1)c1ccc(Br)cc1	-	14.6µM	-	-	-	-
COc1ccc(/C=C2\C(=O)c3ccccc3OC2c2ccccc2)cc1 (centres undefined)	7.3µM	?	10µM	-	-	?
CCOC(=O)[C@]12CCCC=C1N(Cc1ccc3c(c1)OCO3)C(=O)[C@H](CC(=O)NCCc1ccccc1OC)C2	23µM	.	.	.	.	?
CNC(=S)NNC(=O)c1oc2nc(-c3ccccc3)cc(C)c2c1N	-	6.51µM	2.59µM	-	-	-
Cc1nc2c(-c3ccc(F)cc3)c(C)nn2c(C)c1CCC(=O)N1CCC(Cc2ccccc2)CC1	-	-	21µM	-	-	?
O=C(NN=C(Cc1ccccc1)Cc1ccccc1)c1ccccc1O	?	18µM	-	-	-	-
COc1ccc(NC(=S)NNC(=O)c2ccccc2OC(F)F)cc1	-	0.58µM	?	-	-	-
CC1CCN(C(C)C(=O)Nc2cc(S(=O)(=O)N3CCCCC3)ccc2Cl)CC1 (centres undefined)	15µM	-	-	-	-	?
COc1cc2c(cc1OC)C1(CCCC1)CNC2C (centres undefined)	-	-	?	-	-	-
COc1cc(C2Nc3ccccc3-c3nnc(SCc4ccc(C)cc4)nc3O2)cc(OC)c1O (centres undefined)	-	.	.	.	.	-
CCN(CC)S(=O)(=O)c1cccc(C(=O)/C=C2/N(C)c3ccccc3C2(C)C)c1	-	21µM	18µM	-	-	-
C[C@H](CO)NC(=O)[C@H](C)[C@H]1C[C@]1(C)[C@H](NC(=O)OCc1ccccc1)c1ccccc1	-	-	-	-	-	-
CC1CC(C)(C)N(C(=O)CSc2ccc(-c3ccc(F)cc3)nn2)c2ccccc21 (centres undefined)	20.6µM	?	-	-	-	-
Cc1cnc(NC(=O)c2cc3c(s2)CCCC3)s1	-	-	?	-	?	21µM
